# According to PubChem BioAssay AID720542 (National Center for Advancing Translational Sciences (NCATS), 2013):
# About 740 (0.21%) of roughly 360,000 compounds were called active. Another 2% or so got no clear call; they are omitted. Calls follow the shape of the dose curve; as a rule, active = well fitted inhibition curve with a large enough effect; inconclusive = small, poorly fitted or top-dose-only effect; inactive = no such curve, though single readings can be large or run the other way. The entries come from a sample that favours actives as a whole. A call without a number means that no potency is given here.
# Test system: Plasmodium falciparum AMA1 (3D7) - RON2 peptide interaction
# Test: qHTS for Inhibitors of AMA1-RON; Towards Development of Antimalarial Drug Lead: Primary Screen; also: nearly all actives have a fitted effect of over 45% in size
# Conditions: AlphaScreen AMA1-biotinylated RON2 peptide binding; series mostly up to 58.2 µM
# Source text: Plasmodium, the causative agent of malaria, is one of the world's deadliest parasitic diseases. Currently there is no vaccine available and there is widespread resistance to common anti-malarial drugs. This warrants novel, alternative approaches for developing improved therapy. During infection, one such essential interaction is between two parasite proteins, the apical membrane antigen1 (AMA1) that is translocated onto the merozoite surface and the rhoptry neck protein 2 (RON2), which is transferred to the red blood cells (RBC) membrane during invasion (Besteiro et.al., 2009). Recently, the Miller lab has shown that the interaction between AMA1 and RON2 is essential for junction formation of the parasite with the host cell (Srinivasan et.al., 2011). The binding of the RON2 peptide to the hydrophobic pocket in AMA triggers the formation of the moving junction which provides a firm anchor for the parasite to pull itself into the RBC using its actin-myosin motor; an irreversible step that commits the parasite for invasion. Only one AMA1 and RON2 genes exists in Plasmodium and there are no alternate pathways. Moreover, the region corresponding to RON2 peptide is conserved in all P. falciparum isolates for which sequences are available. The key residues in the AMA1 hydrophobic pocket that binds RON2 are also conserved and indicate a functional constraint governing this essential step in invasion since a short RON2 peptide (RON2L) corresponding to the binding region on AMA1 is sufficient to compete with the native RON2 protein and inhibits invasion (Tonkin et.al, 2011). Therefore, developing small molecule inhibitors of this interaction offers a promising target opening a new arena for anti-malarial therapeutics drug design.
# In collaboration with the Miller lab, a quantitative High Throughput Screen using the AlphScreen technology was developed using a recombinant his-tagged AMA1 and a biotinylated RON2 peptide. This fluorescent screen was assayed against the NIH Molecular Libraries Small Molecule Repository (MLSMR). Inhibition of this protein-protein interaction is the desired outcome of this assay. However, due the limitations of this AlphaScreen assay, a large number of artifacts were observed. An AlphaScreen counterscreen was run to identify the true inhibitors, triage compound activity, and weed out false positives.
# NIH Chemical Genomics Center [NCGC]
# NIH Molecular Libraries Probe Centers Network [MLPCN]
# Assay Submitter (PI): Louis Miller, National Institute of Allergy and Infectious Disease (NIAID)
# Two microliters of his-tagged AMA1 3D7 allele protein (final concentration 25 nM) was dispensed into a 1,536-well assay plate. Small molecules and positive control peptides were pin-transferred (23 nL or 46 nL) via Kalypsys pin-tool equipped with a 1,536-pin array, resulting in final compound and peptide concentration ranges of 91.5 nM - 57.2 µM, and 15.6 nM - 2.00 µM, respectively. Unlabeled RON2 peptide or R1 peptide ([…]) that specifically binds the 3D7 AMA1 was used as a positive control that inhibited the binding of RON2L to AMA1. After 15 minutes incubation, 1 uL of biotinylated RON2 peptide (final concentration 25 nM) or buffer were dispensed and the assay plate was incubated for an additional 30 minutes at room temperature and protected from light. This was followed by an addition of 1 uL mixture of donor and acceptor beads (10 ug/mL final concentrations for each). The plates were incubated for 30 min at room temperature and read using the EnVision(R) plate reader (PerkinElmer). Maximum inhibition response was normalized to the positive control signal while no inhibition response was normalized to the DMSO treated wells.
# Potency is read from the fitted curve at half-maximal effect.
row,SMILES,Potency
1,CCCCc1nc2c(=O)[nH]c3ccccc3c2o1,inactive
2,Oc1cc(O)c2c(c1)OC(c1ccc(O)c(O)c1)C(O)C2 (stereo unspecified),inactive
3,CCOC(=O)C1CCCN(C(=O)c2ccc(CS(=O)(=O)c3ccc(Br)cc3)o2)C1 (stereo unspecified),inactive
4,O=C(Nc1ccc(N2CCN(C(=O)c3cccs3)CC2)cc1)c1cccnc1Cl,inactive
5,CCCCN(C(=O)c1nn(C)c(=O)c2ccccc12)c1c(N)n(CCC)c(=O)[nH]c1=O,inactive
6,O=C(O)CSC(NC(=O)c1cccnc1)(C(F)(F)F)C(F)(F)F,inactive
7,CC1=C(C(=O)OC(C)(C)C)C(c2ccc(Br)cc2)NC(=O)N1CCCC(=O)O (stereo unspecified),inactive
8,O=C(Nc1ccc2c(c1)nc1n2CCCCC1)c1cc(S(=O)(=O)N2CCOCC2)ccc1Cl,inactive
9,CC(=O)c1c(C)[nH]c(C(=O)OCC(=O)Nc2cc(S(=O)(=O)N3CCCCC3)ccc2C)c1C,inactive
10,CSCc1cc(N2CCOCC2)nc(SCc2ccc(Cl)cc2Cl)n1,inactive
11,NC(=O)CCCC1=NS(=O)(=O)c2ccccc2N1,inactive
12,CCn1c(SCC(=O)Nc2cc(C)c(Cl)cc2OC)nnc1-c1ccco1,33.6 µM (active)
13,CCOC(=O)C1(Cc2ccccc2C)CCCN(S(C)(=O)=O)C1 (stereo unspecified),inactive
14,CC(=O)c1ccc(S(=O)(=O)NC2CC(=O)N(c3ccc4c(c3)OCCO4)C2)cc1 (stereo unspecified),inactive
15,COC(=O)c1ccc(NC(=O)CSc2nncc3ccc(OC)c(OC)c23)cc1,inactive
16,COc1cccc(-n2c(=O)c3c(C)c(C(=O)N(C)C)sc3n(CC(=O)NCCc3ccc(OC)c(OC)c3)c2=O)c1,inactive
17,CSc1c(SCc2ccccc2)cnn(Cc2ccccc2)c1=O,inactive
18,Cn1ccc(=Nc2ccc(NC(=O)c3ccc(N=c4ccn(C)c5ccc([N+](=O)[O-])cc45)cc3)cc2)cc1,inactive
19,CCCN(CCC)S(=O)(=O)c1ccc(C(=O)N2CC3CCC(CC3)C2)cc1,inactive
20,CN1CCN(Cc2nc3cc(NC(=O)COc4ccc([N+](=O)[O-])cc4)ccc3n2C)CC1,inactive
21,COCCOC(=O)C1=C(C)NC(=O)NC1c1cc2c(cc1Br)OCO2 (stereo unspecified),inactive
22,COc1ccc(C)cc1S(=O)(=O)Nc1cccc(Cl)c1Cl,inactive
23,COc1ccc(N2CCN(C(=S)Nc3ccc(S(N)(=O)=O)cc3)CC2)cc1,inactive
24,Cc1ccc(S(=O)(=O)/N=C(\CN2CCOCC2)N2CCOCC2)cc1,inactive
25,CSc1nnc2c(n1)OC(c1cn(C)c3ccccc13)N(C(C)=O)c1ccccc1-2 (stereo unspecified),inactive
26,Cc1csc(=O)n1CCC(=O)OCC(=O)Nc1ccc(N2CCOCC2)cc1,inactive

row,SMILES,Potency
1,CC(C)CC(=O)N1CCN(Cc2cccc(Cl)c2)CC1,inactive
2,C=CCNc1nc(N)c(C(=C(C#N)C#N)c2ccccc2)s1,inactive
3,CCN(CC)C(=O)CSc1nnc(-c2cnccn2)n1-c1ccc(C)cc1,inactive
4,O=C(OCC#CCSc1nnc(-c2ccncc2)o1)c1sc2ccccc2c1Cl,inactive
5,Cc1ccc(N)cc1-n1c(C)ccc1C,inactive
6,CCOC(=O)C1=C(CC)Nc2ccccc2N=C1NC(=O)c1cccc(S(=O)(=O)N2CCCC2)c1,inactive
7,Cc1ccc([N+](=O)[O-])c(OCCCNCC(C)O)c1 (stereo unspecified),inactive
8,COc1ccc(C2CC(c3ccc(C)cc3)Nc3nc(N)nn32)cc1 (stereo unspecified),3.16 µM (active)
9,Cc1ccc(OCC(=O)Nc2cccc3c2CCCC3)cc1C,inactive
10,c1ccc(CCC2=NCCn3cccc32)cc1,inactive
11,CCOCCCN(C)C1CCN(C(=O)c2oc3ccccc3c2NC(=O)COc2cccc(C)c2)CC1,inactive
12,CC1(C)CC(=O)c2cnc3nc4ccccc4n3c2C1,inactive
13,C[C@H](CO)N1C[C@H](C)[C@@H](CN(C)C(=O)NC2CCCCC2)Oc2ccc(NC(=O)c3ccncc3)cc2C1=O,inactive
14,Cc1nc([N+](=O)[O-])nn1C12CC3CC(CC(Br)(C3)C1)C2,inactive
15,Cc1ccc(C(=O)NCCc2nnc(SCC(=O)Nc3cccc(C(=O)O)c3)n2C)cc1,inactive
16,CC1(C(=O)NCc2ccco2)Cc2c(-c3ccc4c(c3)OCO4)ccnc2O1 (stereo unspecified),inactive
17,CC12COC3(C(=O)Nc4ccc(Cl)cn4)CC1CCC32C (stereo unspecified),inactive
18,COCCN(CC(=O)Nc1ccccc1C)S(=O)(=O)c1ccc(S(=O)(=O)N2CCCC2)cc1,inactive
19,O=C(NCCOc1ccccc1F)Nc1ccc(Br)cc1,inactive
20,O=C(CSc1nnc(-c2cccs2)n1Cc1ccccc1)N1CCc2ccccc2C1,inactive
21,COc1ccc(CNC(=O)C[C@H]2C[C@H](C(=O)N3CCOCC3)[C@@]3(C)c4[nH]c5cc(CCC(=O)N(C)C)ccc5c4CCN3C2=O)cc1OC,inactive
22,Cc1cc(NC(=O)CCS(=O)(=O)c2ccc(F)cc2)no1,inactive
23,COC(=O)c1ccc(OCC(O)CN(CCO)CC(O)Cn2ccc3ccccc32)cc1 (stereo unspecified),inactive
24,O=C(CN1C(=O)NC2(CCCCCCC2)C1=O)NCc1ccc(F)cc1,inactive
25,CC(C)(C)C1CCC(=O)N2CCC[C@]2(c2ccccc2)C1 (stereo partly specified),inactive
